From PubChem
SW480 rereplic: induces DNA re-replication in SW480 colon adenocarcinoma cells | 340,000 compounds, 1.8% hits | SW480 DNA re-replication, Hoechst DNA content imaging, 48 h | Potency, µM (series often up to 46.1 µM), without a hit: at the top dose re-replication activation, actives largely listed as activators; further: % of control where 0% means no effect; nearly all actives have a fitted effect of over 55% in size
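Treated cells incubate 48 hr (37 C, 5% CO2), are stained 40 min with Hoechst, and nuclear fluorescence is enumerated; a rise in nuclei with high DNA signal marks re-replication.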
TSG101-PTAP inh: blocks PTAP/TSG101 interaction to inhibit HIV-1 budding. Q99816. Fluorescence polarization, FITC-PTAP peptide / Tsg101 binding. Potency, µM (top dose mostly 115 µM), inactives show at the top dose activity change, negative = inhibition, actives largely listed as inhibitors. 340,000 tested, under 10 active. AID 493005; active means well fitted inhibition curve with a large enough effect in the main read-out, with a control signal flat, not every such curve was filed as active; inconclusive means small, poorly fitted or top-dose-only effect, or effect the other way, or a change in a side signal; inactive means no such curve, though single readings can be large or run the other way; further: % of control where 0% means no effect
Target sequence (Q99816 whole entry, looked up): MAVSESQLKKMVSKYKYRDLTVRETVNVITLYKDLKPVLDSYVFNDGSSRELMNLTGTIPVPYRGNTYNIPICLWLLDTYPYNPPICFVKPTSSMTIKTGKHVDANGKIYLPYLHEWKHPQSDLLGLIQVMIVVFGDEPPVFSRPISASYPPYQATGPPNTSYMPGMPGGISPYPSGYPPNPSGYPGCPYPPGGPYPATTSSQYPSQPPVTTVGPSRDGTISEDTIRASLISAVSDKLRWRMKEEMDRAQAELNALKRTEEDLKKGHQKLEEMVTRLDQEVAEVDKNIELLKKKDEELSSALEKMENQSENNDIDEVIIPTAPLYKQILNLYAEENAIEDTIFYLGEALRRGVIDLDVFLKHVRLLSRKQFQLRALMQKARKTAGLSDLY
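FP read-out: FITC-PTAP peptide, 50 nM final, binding Tsg101 binding domain, 10 uM final; 20 min, r.t.; 10 mM HEPES pH 7.5, 0.15 M NaCl, 0.01% Tween 20, 3 mM EDTA, 0.1 mM TCEP.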
KB-3-1 cytotox: KB-3-1 parental cell cytotoxicity; KB-3-1 viability, CellTiter-Glo ATP luminescence, 72 h; Potency, µM (doses to about 46.1 µM), hits mostly cytotoxic; 400,000 compounds, 1.4% hits; further: on the % scale 0 is the no-effect control and ±100 the full control effect; nearly all actives have a fitted effect of over 60% in size
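72 h, 37 °C compound treatment of KB-3-1 parental cells; CellTiter-Glo added, 10 min, luminescence read. Data corrected against DMSO-only plates and normalized before curve fitting.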
KB-V1 MDR tox: KB-V1 MDR subline cytotoxicity. KB-V1 MDR cells viability, CellTiter-Glo, 72 h. Potency, µM (doses to about 46.1 µM), actives largely listed as cytotoxic. 400,000 compounds, 3.4% hits. AID 1347076; further: on the % scale 0 is the no-effect control and ±100 the full control effect; nearly all actives have a fitted effect of over 60% in size
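Following 72 h at 37 degrees C with compound, KB-V1 cell viability was read by CellTiter-Glo luminescence, medium being phenol-red-free DMEM plus 10% FBS; concentration-response parameters came from normalized, curve-fitted qHTS data.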
MCF10A rerep: inducers of DNA re-replication in MCF 10A breast cells | MCF 10A DNA re-replication, Hoechst nuclear intensity, 48 h | Potency, µM (series often up to 46.1 µM), without a hit: at the top dose activity, positive = re-replication, actives largely listed as activators | 350,000 compounds, 2.9% hits; further: % of control where 0% means no effect; nearly all actives have a fitted effect of over 50% in size
PINK1 expr mod: modulators of PINK1 expression; PINK1 immunofluorescence, high-content cytometry, 24 h; Potency, µM (titrated, usually from 76.6 µM), without a hit: at the top dose activation (PINK1 increase), hits mostly activators; 410,000 compounds, 0.2% hits; AID 624263; active means well fitted activation curve with a large enough effect; inconclusive means small, poorly fitted or top-dose-only effect; cell line not stated here; further: % of control where 0% means no effect; nearly all actives have a fitted effect of over 65% in size
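Readout is PINK1 immunofluorescence, quantified alongside mitochondrial, cell and nuclear markers by laser-scanning microplate cytometry. Cells from a stable line were exposed to compound titrations (5 concentrations) for 24 hours, with CCCP controls.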
* marks the source's active call; other numbers are inactive results; i = inactive; ? = inconclusive; . = not tested or not shown; [ ] = another dose, or the depositor's remark. Only some compounds are listed: those with a hit (about 6.8% of all), similar ones and a draw of the others. Unless noted, the call rests on the fitted dose curve; in most records, active means well fitted curve in the direction sought with a large enough effect; inconclusive means small, poorly fitted or top-dose-only effect, or another doubt; inactive means no such curve, though single readings can be large; an effect the other way counts as inactive or inconclusive. Potency means the concentration at half of the fitted maximal effect.

SMILES	SW480 rereplic	TSG101-PTAP inh	KB-3-1 cytotox	KB-V1 MDR tox	MCF10A rerep	PINK1 expr mod
O=C(Cn1c(=O)c2sccc2n(Cc2ccc([N+](=O)[O-])cc2)c1=O)NCCc1ccccc1	-3%	-3%	i	i	13%	1%
COCc1ccc(C(=O)N2CCCC(CCC(=O)NCc3ccccc3F)C2)o1 (stereo unspecified)	12µM*	-5%	?	?	13µM*	6%
Cc1ccnc(NS(=O)(=O)c2ccc(NC(=O)c3ccc([N+](=O)[O-])s3)cc2)n1	18µM*	-11%	15µM*	i	12µM*	4%
O=c1[nH]c(CN(CCc2ccccc2)S(=O)(=O)c2ccc(Cl)cc2)nc2ccccc12	?	-3%	i	3.3µM*	-38%	?
O=C(Cn1cnc2c(NCc3ccccc3)ncnc21)NCC1CCCO1 (stereo unspecified)	-3%	6%	i	i	-2%	0%
O=C(c1ccc2c(c1)OCO2)N(Cc1cc2ccc(F)cc2nc1N1CCC(O)CC1)CC1CCCO1 (stereo unspecified)	.	.	.	.	.	0%
Clc1ccc(CN(CCCNc2ncnc(NCCCc3cnc[nH]3)n2)c2ccc(Br)cn2)cc1Cl	.	.	?	i	.	.
COc1cnc(-c2ccccn2)nc1Sc1ccccc1	?	-4%	i	i	7%	-1%
CCCCOc1ccc2c(c1)/C(=C(\C(Cl)=C(Cl)Cl)[N+](=O)[O-])N2	26%	?	?	21µM*	?	-4%
Cc1ccc(-c2nc3cccnc3s2)cc1NS(=O)(=O)c1cccs1	-1%	0%	i	i	16µM*	3%
O=C(NCC1CCCO1)C(Cc1ccccc1)N1C(=O)C2C3C=CC(C4CC34)C2C1=O (stereo unspecified)	?	2%	i	i	15µM*	0%
CN1/C(=C/c2cccc[n+]2C)Sc2ccccc21	?	1%	1.5µM*	i	9.2µM*	18µM*
NC(=O)C1CCN(C(=O)c2cccc(S(=O)(=O)N3CCc4ccccc4C3)c2)CC1	-2%	-4%	i	i	-17%	4%
O=C1/C(=C\c2ccc(Cl)c(Cl)c2)CN(C(=O)CCN2CCOCC2)C/C1=C/c1ccc(Cl)c(Cl)c1	?	1%	3.7µM*	?	?	-6%
CCN(CC)S(=O)(=O)c1ccc(/C=C/C(=O)Nc2ccc(F)c(F)c2F)cc1	7%	0%	4.6µM*	?	-4%	5%
COc1ccc(-c2cc(Cl)cc3c(=O)c4ccccc4n(C)c23)cc1F	18µM*	-4%	i	i	?	5%
O=C(c1cnc(-c2ccccc2)s1)c1ccc(Cl)cc1Cl	2%	-2%	i	?	17%	-18%[38.3 µM]
COc1ccc(NC(=O)CC2C(=O)N(c3ccc(C)cc3)C(=O)N2CCc2ccccc2)cc1 (stereo unspecified)	.	.	?	i	.	0%
CCSC1=C(C#N)C(c2ccccc2OC)CC(=O)N1 (stereo unspecified)	-5%	-2%	i	i	2%	-1%
CC(=O)c1cccc(NC(=O)c2ccc([N+](=O)[O-])o2)c1	?	-4%	?	16µM*	4.1µM*	-1%
O=C(NCc1cccnc1)/C(=C\c1ccc(-c2cccc(Cl)c2)o1)S(=O)(=O)c1ccccc1	?	-3%	?	4.1µM*	7.3µM*	-2%
N#Cc1c(NC(=O)C2CC(c3ccccc3Cl)=NO2)sc2c1CCC2 (stereo unspecified)	-2%	-9%	i	26µM*	21µM*	8%[38.3 µM]
CC1CCN(C(=O)COC(=O)c2ccc([N+](=O)[O-])o2)CC1	21µM*	-4%	i	?	-19%	-1%
CCS(=O)(=O)N1CCC(C(=O)N2CCc3ccccc3C2)CC1	-4%	-5%	i	13µM*	16%	0%
O=C(c1[nH]nc2c1CCc1ccccc1-2)N1CCN(Cc2ccc3c(c2)OCO3)CC1	19%	-1%	12µM*	?	10%	-1%
C/C(=N\NC(=S)NCc1ccccc1)c1cccc(Br)c1	-8%	-1%	i	?	-1%	7%
COc1ccc(/C=c2\[nH]c(=O)/c(=C/c3ccc(OC)cc3)[nH]c2=O)cc1	.	.	i	i	.	.
